Assay results published in PubChem BioAssay (EPA / NIEHS).
Several values for one entry are separate records, joined by “and”; a condition that tells them apart may be missing. Equal entries are not always repeated. More than one record can exist for a structure, and the calls need not agree. Activity calls are given as the source filed them. How the source made its calls: active means hit-call score of the fitted dose curve at least 0.9, where 1 is the maximum; inactive means score below 0.9.

test: IUF_NPC2b_neuronal_migration_120hr: Leibniz Research Institute for Environmental Medicine (IUF) 120-hour Neural Progenitor Cell Migration Assay for Neuron Migration (NPC2b) (AID 2284300)
Experimental: IUF_NPC2-5 is a cell-based, multiplexed assay that uses hNPC, a human primary neural progenitor cells, with measurements taken at 72 or 120 hours after chemical dosing in a 96-well plate. Human neural progenitor cells (hNPC) are generated from human fetal brain cortex at gestational week (GW) 16-19. In the neural progenitor cell migration and differentiation assay (NPC2-5), hNPCs grown as spheres are plated on an extracellular matrix and migrate and differentiate out of the sphere core. The processes radial glia migration, neuronal and oligodendrocyte migration as well as neuronal differentiation, neuronal morphology and oligodendrocyte differentiation are studied using automated phase contrast imaging and automated fluorescence imaging in combination with high content image analysis. In parallel, the cell viability is assessed using an alamar blue viability assay and the cytotoxicity using a lactate dehydrogenase dependent membrane integrity assay.IUF_NPC2b_neuronal_migration_120hr is one of 12 assay components measured from the IUF_NPC2-5 assay. Neuronal migration distance at 120 hr is the mean distance of all neurons from the edge of the sphere core to each individual neuron (see IUF_NPC3_neuronal_differentiation_120hr). Neuronal migration is normalized to radial glia migration distance at 120 hr.Data from the IUF_NPC2b_neuronal_migration_120hr component was analyzed at the endpoint IUF_NPC2b_neuronal_migration_120hr in the positive analysis fitting direction relative to DMSO as the negative control and baseline of activity. Using a type of migration reporter, gain or loss-of-signal activity can be used to understand developmental effects.
Culture protocol: After the cell expansion period the cells are cultured for up to four weeks in which they are passaged every week as described in 3.6. Between one to three days after passaging spheres at a size of 0.3 mm are picked for the test method. For the assessment of neural progenitor cell migration and differentiation, the spheres are plated on poly-D-lysine/laminin coated 96-well flat bottom plates in differentiation medium (N2) to initiate migration and differentiation. Thereby one 0.3 mm big sphere is plated in the middle of a well. The differentiation medium consists of DMEM and Ham's F12 at a ratio of 3 to 1 supplemented with 1% N2 and 1% penicillin and streptomycin. Within 5 days NPCs radially migrate out of the sphere core and differentiate into radial glia cells (nestin positive), neurons (TUBB3 positive), oligodendrocytes (O4 positive) and astrocytes (GFAP positive). Cultivation during the test method is performed at 37C and 5% CO2 at a ph of 7.2-7.6.Exposure: 0.3 mm big hNPC are plated in the already prepared test conditions. Exposure starts at day 0 of differentiation and is continued over five days of differentiation until the experiment is terminated. Cells are fed with fresh medium at day 3 of differentiation. Therefore, half of the test condition solution (e.g. solvent control or compound dilution) is replaced by freshly prepared test condition solution.Test Method: Migration distance and cytotoxicity is determined after 72 hours based on brightfield images of each well. The assay is terminated by the assessment of cell viability and cytotoxicity as well as cell fixation after 120 h. Immunocytochemistry is performed for Hoechst positive nuclei, TUBB3 positive neurons and O4 positive oligodendrocytes. On the ICC images, migration after 120 hours, neuronal and oligodendrocyte number, neuronal morphology and neuron/oligodendrocyte specific migration is assessed. immunocytochemical staining (ICC) generates an image for each sphere. The plates are scanned using an automated high content imaging device and all nuclei and their positions are determined automatically based on their intensity and size. Images are imported to the Omnisphero software to run the image analysis that measures the following endpoints. […]

Structure (SMILES)	AC50	outcome
C=C(C)[C@H]1Cc2c(ccc3c2O[C@@H]2COc4cc(OC)c(OC)cc4[C@@H]2C3=O)O1	9.58 nM (active)	inactive
C[N+]1(C)CCCCC1		inactive
CCOC(=O)CC(SP(=O)(OC)OC)C(=O)OCC (stereo not given)		inactive
COP(=O)(OC)OC(Br)C(Cl)(Cl)Br (stereo not given)	38100 nM (active)	
CC(C)N(C(=O)SCC(Cl)=C(Cl)Cl)C(C)C		inactive
CCOP(=O)(NC(C)C)Oc1ccc(SC)c(C)c1 (stereo not given)		inactive
CSC1=N[C@@](C)(c2ccccc2)C(=O)N1Nc1ccccc1		inactive
COP(=O)(OC)C(O)C(Cl)(Cl)Cl (stereo not given)		inactive
CC[C@H](C)[C@H]1O[C@]2(C=C[C@@H]1C)C[C@@H]1C[C@@H](C/C=C(\C)[C@@H](O[C@H]3C[C@H](OC)[C@@H](O[C@H]4C[C@H](OC)[C@@H](NC)[C@H](C)O4)[C@H](C)O3)[C@@H](C)/C=C/C=C3\CO[C@@H]4[C@H](O)C(C)=C[C@@H](C(=O)O1)[C@]34O)O2	1.07 µM (active) and 3.32 µM (active)	
CCCCSP(=O)(SCCCC)SCCCC		inactive
CN1COCN(Cc2cnc(Cl)s2)C1=N[N+](=O)[O-]		inactive
CN(C)[C@@H]1C(=O)C(C(N)=O)=C(O)[C@@]2(O)C(=O)C3=C(O)c4c(O)cccc4[C@@](C)(O)[C@H]3[C@H](O)[C@@H]12	38700 nM (active)	
CCOP(=S)(Oc1cnc(C(C)(C)C)nc1)OC(C)C (stereo not given)		inactive
CC1=NNC(=O)N(/N=C/c2cccnc2)C1		inactive
COP(=O)(NC(C)=O)SC (stereo not given)		inactive
O=[N+]([O-])c1cc(C(F)(F)F)c(Cl)c([N+](=O)[O-])c1Nc1ncc(C(F)(F)F)cc1Cl	796 nM (active)	
CCOP(=S)(OCC)Oc1cc(C)nc(C(C)C)n1		inactive
CON=C(C(=O)OC)c1ccccc1CON=C(C)c1cccc(C(F)(F)F)c1		inactive
CCOP(=S)(OCC)SCCSCC		inactive
CCOP(=O)(OCC)Oc1cc(C)nc(C(C)C)n1		inactive
CCCSP(=O)(OCC)SCCC		inactive
CC(=NC#N)N(C)Cc1ccc(Cl)nc1		inactive
S=C1NCCN1		inactive
CCOP(=S)(OCC)OC(Cl)C(Cl)(Cl)Cl (stereo not given)		inactive
